The target in the first assay is T1, Aspartate--tRNA(Asp/Asn) ligase (Mycobacterium tuberculosis (strain ATCC 25618 / H37Rv)) (UniProt P9WFW3). Further: in the data most compounds retested in dose-response had high values.
T1 sequence (whole entry): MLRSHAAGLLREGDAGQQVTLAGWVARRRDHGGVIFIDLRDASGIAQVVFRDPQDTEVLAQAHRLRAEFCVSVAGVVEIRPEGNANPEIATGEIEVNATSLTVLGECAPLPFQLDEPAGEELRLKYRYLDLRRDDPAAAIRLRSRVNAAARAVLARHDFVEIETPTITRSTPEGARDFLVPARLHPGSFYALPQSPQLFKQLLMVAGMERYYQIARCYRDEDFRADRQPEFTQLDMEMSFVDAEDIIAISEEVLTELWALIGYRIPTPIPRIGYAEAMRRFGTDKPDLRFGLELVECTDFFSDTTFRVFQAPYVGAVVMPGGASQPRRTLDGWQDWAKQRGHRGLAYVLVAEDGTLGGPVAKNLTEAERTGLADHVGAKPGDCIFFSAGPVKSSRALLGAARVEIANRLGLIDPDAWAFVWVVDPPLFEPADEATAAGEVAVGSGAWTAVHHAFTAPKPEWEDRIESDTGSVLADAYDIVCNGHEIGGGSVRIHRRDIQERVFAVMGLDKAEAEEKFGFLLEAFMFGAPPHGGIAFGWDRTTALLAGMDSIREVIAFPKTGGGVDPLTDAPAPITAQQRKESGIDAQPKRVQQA
Description: Assay for Asp RNA synthetase-1 from Mycobacterium tuberculosis. In kind it is functional. Also noted: scale not given: direction of the effect not stated beside the values. Conditions: 30 µM.
As for `CC(=O)N1[C@H](Cn2cncn2)C[C@@H]2CN(c3ccc(C)nn3)CC[C@@H]21`, the Percent Effect was -1.81%.

Consider `Cc1cnc(CN(C)C2CCN(CCn3cc(C#N)cn3)C2)o1` (stereo unspecified), for which the Percent Effect came to 5.46%.

For `CC1CCCCN1CCNC(=O)c1ccn(-c2ccc(F)cc2)n1` (stereo unspecified), the Percent Effect stood at 3.98%.

Regarding `Cn1cnnc1C1CCCN(C(=O)c2cc(Cl)c3c(c2)OCO3)C1` (stereo unspecified), the Percent Effect is -5.25%.

Turning to `Cc1cc(C(=O)N2CCCC(n3ccnc3C)C2)c(C)s1` (stereo unspecified), the Percent Effect was -4.25%.

Take `CCC1CN(CC(=O)N2CCC2)CCN1CCOC` (stereo unspecified): the Percent Effect was 7.2%.

In the case of `CSCc1cccc(C(=O)N2CCN(CC(C)O)CC2)c1` (stereo unspecified), the Percent Effect is -0.819%.

With `Cc1cc(CN2CCC(CNC(=O)c3ccc(O)c(Cl)c3)C2)[nH]n1` (stereo unspecified), the Percent Effect was 3.15%.

Take `CCN(Cc1ccc2c(c1)OCCO2)C(=O)NCc1nc(C)cs1`: the Percent Effect was -0.519%.

Turning to `CCN(CC1CCOC1)C(=O)Nc1ccc(-n2cncn2)nc1` (stereo unspecified), the Percent Effect was -0.722%.

`CC(C)c1n[nH]c(C2CN(C(=O)CCn3ccccc3=O)CCO2)n1` (stereo unspecified): the Percent Effect was -1.85%.

`CCc1nc(C2CCCN2C(=O)c2c[nH]c(C)n2)no1` (stereo unspecified): the Percent Effect was -7.28%.

With `Cc1nc(N2CCCC2)nc2c1CN(C(=O)N1CCOCC1)CC2`, the Percent Effect stood at 0.478%.

For the compound `O=C1COc2c(cccc2C(=O)N2CCCCC2Cn2cccn2)N1` (stereo unspecified), the Percent Effect was -0.721%.

For `CN(C)C(=O)c1cccc(NC(=O)N(CCO)Cc2ccsc2)c1`, the Percent Effect is -4.93%.

For the compound `COCc1cccc(NC(C)C(=O)N(C)Cc2ccccc2)c1` (stereo unspecified), the Percent Effect is -0.212%.

For the compound `O=C(NC1(c2cccc(F)c2)CCOCC1)c1ccccn1`, the Percent Effect is -1.19%.

With `COCC(=O)N1CCCn2c(CN3CCCCC3)nnc2C1`, the Percent Effect was found to be 1.5%.

As to `COCCN(CCc1ccccc1)Cc1nc2c(cnn2C)c(=O)[nH]1`, the Percent Effect is 1.95%.

As to `COCC1CN(CC2CC2)Cc2nn(C)cc21` (stereo unspecified), the Percent Effect stood at 12.6%.

With `Cc1nc(CN2CCC3(CC2)NC(=O)CC3c2ccccc2)cs1` (stereo unspecified), the Percent Effect was -5.35%.

For another assay, the target named is Shiga toxin 2 (Escherichia coli O157:H7) (UniProt P09385+P09386). As to the kind of experiment: E. coli 0.157:H7 Shiga Toxin SOP - stx2 screening assay. The assay is classed as functional. The following applies: 30 µM. The arrangement: scale not given: direction of the effect not stated beside the values.
As for `Cc1cc(C)n(C2CN(CC(=O)N3CCOCC3)C2)n1`, the Percent Effect was determined as 9.68%.

With `Cc1ccc(C(=O)NCCNc2ncccc2C#N)c(=O)[nH]1`, the Percent Effect was -19.7%.

For the compound `Cc1ccccc1N1CC2(CCN(S(=O)(=O)C3CC3)C2)CC1=O` (stereo unspecified), the Percent Effect was -4%.

As to `CN(C)CCNC(=O)c1ccc(OC2CCN(S(C)(=O)=O)CC2)c(Cl)c1`, the Percent Effect was -25.9%.

Regarding `Cc1cc(C)n(CC2CCCN2C(=O)CCCc2ccccn2)n1` (stereo unspecified), the Percent Effect stood at 31.8%.

As to `Cc1noc2ncc(C(=O)NCC3CCN(C(C)C)C3)cc12` (stereo unspecified), the Percent Effect came out at 17.2%.

Turning to `COc1ncc(NC(=O)Nc2cc(C)ccc2OC)cn1`, the Percent Effect is -28.6%.

With `Cc1cc(N2CCC(CC(N)=O)CC2)nc(-c2ccncc2)n1`, the Percent Effect worked out at 0.525%.

On to `Cc1nc(C)n(CC2CCCN(Cc3cccc(C#N)c3)C2)n1` (stereo unspecified), for which the Percent Effect is 25.5%.

For the compound `CCSCC(C)NCc1nncn1C1CCCCC1` (stereo unspecified), the Percent Effect is 13.1%.

Regarding `Cc1nc(C)n(C2CCCN(C(=O)c3cc4ccccc4n3C)C2)n1` (stereo unspecified), the Percent Effect was 15%.

As to `O=C(c1cccs1)N1CCC2(C1)c1ccccc1S(=O)(=O)N2CC1CC1` (stereo unspecified), the Percent Effect turned out to be 6.62%.

With `CC(C)c1ccc(C(O)Cn2c(=O)c(C#N)cn(C3CC3)c2=O)cc1` (stereo unspecified), the Percent Effect stood at 14.3%.

In the case of `O=C1COc2cc(C(=O)NS(=O)(=O)c3ccccc3F)ccc2N1`, the Percent Effect worked out at 0.482%.

Consider `Cc1nc(CN(C)C(=O)Nc2cnn(CC3CCCO3)c2)cs1` (stereo unspecified), for which the Percent Effect was -5.02%.

Regarding `COc1cc(S(=O)(=O)N2CCCc3ccccc32)cc(C(=O)O)c1OC`, the Percent Effect was -8.55%.

Turning to `CCc1nc(CN2CCN(C(=O)COCc3ccccc3)CC2)no1`, the Percent Effect is 2.35%.

Regarding `O=C(c1cnccn1)N1CCc2ncnc(-c3cccnc3)c2CC1`, the Percent Effect was -12.4%.

For the compound `CCc1ccc(CN2C[C@@H]3OCCN(c4ccnc(N(C)C)n4)[C@@H]3C2)o1`, the Percent Effect is -25.6%.

Turning to `CC(=O)N1[C@H](Cn2cncn2)C[C@@H]2CN(c3ccc(C)nn3)CC[C@@H]21`, the Percent Effect was -4.03%.

Turning to `Cc1cnc(CN(C)C2CCN(CCn3cc(C#N)cn3)C2)o1` (stereo unspecified), the Percent Effect was determined as 17.1%.

In the case of `CC1CCCCN1CCNC(=O)c1ccn(-c2ccc(F)cc2)n1` (stereo unspecified), the Percent Effect is -12.3%.

With `Cn1cnnc1C1CCCN(C(=O)c2cc(Cl)c3c(c2)OCO3)C1` (stereo unspecified), the Percent Effect is -2.91%.

As to `Cc1cc(C(=O)N2CCCC(n3ccnc3C)C2)c(C)s1` (stereo unspecified), the Percent Effect is -6.7%.

Take `CCC1CN(CC(=O)N2CCC2)CCN1CCOC` (stereo unspecified): the Percent Effect was determined as 9.62%.

As to `CSCc1cccc(C(=O)N2CCN(CC(C)O)CC2)c1` (stereo unspecified), the Percent Effect came to 7.3%.

Take `Cc1cc(CN2CCC(CNC(=O)c3ccc(O)c(Cl)c3)C2)[nH]n1` (stereo unspecified): the Percent Effect is -15.7%.

For the compound `CCN(Cc1ccc2c(c1)OCCO2)C(=O)NCc1nc(C)cs1`, the Percent Effect is 28.5%.

Take `CCN(CC1CCOC1)C(=O)Nc1ccc(-n2cncn2)nc1` (stereo unspecified): the Percent Effect is -25.9%.

For the compound `CC(C)c1n[nH]c(C2CN(C(=O)CCn3ccccc3=O)CCO2)n1` (stereo unspecified), the Percent Effect was determined as 10.2%.

On to `CCc1nc(C2CCCN2C(=O)c2c[nH]c(C)n2)no1` (stereo unspecified), for which the Percent Effect amounted to 0.205%.

As to `Cc1nc(N2CCCC2)nc2c1CN(C(=O)N1CCOCC1)CC2`, the Percent Effect was -3.98%.

On to `O=C1COc2c(cccc2C(=O)N2CCCCC2Cn2cccn2)N1` (stereo unspecified), for which the Percent Effect came out at 27.1%.

`CN(C)C(=O)c1cccc(NC(=O)N(CCO)Cc2ccsc2)c1`: the Percent Effect was -18.5%.

As for `COCc1cccc(NC(C)C(=O)N(C)Cc2ccccc2)c1` (stereo unspecified), the Percent Effect was -8.1%.

In the case of `O=C(NC1(c2cccc(F)c2)CCOCC1)c1ccccn1`, the Percent Effect is -49.2%.

For the compound `COCC(=O)N1CCCn2c(CN3CCCCC3)nnc2C1`, the Percent Effect is -19.1%.

In the case of `COCCN(CCc1ccccc1)Cc1nc2c(cnn2C)c(=O)[nH]1`, the Percent Effect is 29.5%.

As for `COCC1CN(CC2CC2)Cc2nn(C)cc21` (stereo unspecified), the Percent Effect is -5.39%.

With `Cc1nc(CN2CCC3(CC2)NC(=O)CC3c2ccccc2)cs1` (stereo unspecified), the Percent Effect came to 7.78%.

The values above are taken from ChEMBL document CHEMBL3988442, “University of Dundee, Small-Polar-MMV Screening Library” (2021).
